Assay [1] addresses Death-associated protein kinase 1 (Homo sapiens) (UniProt P53355). Conditions: at 10 µM.
In assay [2] the target is T1, Serine/threonine-protein kinase 17A (Homo sapiens) (UniProt Q9UEE5).
T1 sequence (whole entry): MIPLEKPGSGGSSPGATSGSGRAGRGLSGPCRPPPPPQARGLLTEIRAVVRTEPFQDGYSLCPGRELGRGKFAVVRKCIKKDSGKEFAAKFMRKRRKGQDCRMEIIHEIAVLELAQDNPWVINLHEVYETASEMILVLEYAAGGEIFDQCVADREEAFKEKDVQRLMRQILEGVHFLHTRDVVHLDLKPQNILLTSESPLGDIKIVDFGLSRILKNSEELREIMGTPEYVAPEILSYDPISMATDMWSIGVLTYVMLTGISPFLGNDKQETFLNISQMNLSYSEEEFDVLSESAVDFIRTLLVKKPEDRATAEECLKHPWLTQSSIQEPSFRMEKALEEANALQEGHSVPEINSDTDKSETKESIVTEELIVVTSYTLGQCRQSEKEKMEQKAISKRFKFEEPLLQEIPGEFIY
The settings on record: at 1 µM.

Assay [3] has as its target T1, Serine/threonine-protein kinase 17A (Homo sapiens). The settings on record: at 10 µM.
For assay [4], the target named is T2, Ephrin type-A receptor 1 (Homo sapiens) (UniProt P21709).
T2 sequence (whole entry): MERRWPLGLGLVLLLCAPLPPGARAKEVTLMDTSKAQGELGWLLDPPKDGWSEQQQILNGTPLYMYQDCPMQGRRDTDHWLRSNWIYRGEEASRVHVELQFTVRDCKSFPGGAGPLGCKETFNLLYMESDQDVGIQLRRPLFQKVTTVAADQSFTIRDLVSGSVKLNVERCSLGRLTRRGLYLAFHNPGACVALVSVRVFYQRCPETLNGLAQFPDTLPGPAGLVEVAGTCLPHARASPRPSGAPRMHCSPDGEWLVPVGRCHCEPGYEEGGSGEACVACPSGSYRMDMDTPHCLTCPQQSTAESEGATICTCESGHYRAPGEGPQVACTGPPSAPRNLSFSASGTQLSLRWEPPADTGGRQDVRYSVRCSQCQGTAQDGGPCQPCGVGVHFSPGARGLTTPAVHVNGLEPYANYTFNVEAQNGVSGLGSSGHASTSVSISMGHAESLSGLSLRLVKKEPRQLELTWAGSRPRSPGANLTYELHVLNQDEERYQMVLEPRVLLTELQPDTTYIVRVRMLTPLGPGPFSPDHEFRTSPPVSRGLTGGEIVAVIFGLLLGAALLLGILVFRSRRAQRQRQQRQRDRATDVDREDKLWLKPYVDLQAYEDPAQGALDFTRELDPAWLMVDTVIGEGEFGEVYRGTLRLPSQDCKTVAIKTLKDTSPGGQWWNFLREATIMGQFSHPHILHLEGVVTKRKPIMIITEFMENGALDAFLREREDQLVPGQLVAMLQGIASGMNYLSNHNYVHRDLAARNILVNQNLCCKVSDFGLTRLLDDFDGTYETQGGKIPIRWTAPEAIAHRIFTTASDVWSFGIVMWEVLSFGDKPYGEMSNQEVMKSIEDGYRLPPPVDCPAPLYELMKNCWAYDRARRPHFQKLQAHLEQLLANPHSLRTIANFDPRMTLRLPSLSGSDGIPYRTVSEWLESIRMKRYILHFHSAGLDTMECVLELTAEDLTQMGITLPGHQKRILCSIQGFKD
Conditions: at 1 µM.

The target in assay [5] is T2, Ephrin type-A receptor 1 (Homo sapiens). The settings on record: at 10 µM.
Assay [6] addresses T3, Myotonin-protein kinase (Homo sapiens) (UniProt Q09013).
T3 sequence (whole entry): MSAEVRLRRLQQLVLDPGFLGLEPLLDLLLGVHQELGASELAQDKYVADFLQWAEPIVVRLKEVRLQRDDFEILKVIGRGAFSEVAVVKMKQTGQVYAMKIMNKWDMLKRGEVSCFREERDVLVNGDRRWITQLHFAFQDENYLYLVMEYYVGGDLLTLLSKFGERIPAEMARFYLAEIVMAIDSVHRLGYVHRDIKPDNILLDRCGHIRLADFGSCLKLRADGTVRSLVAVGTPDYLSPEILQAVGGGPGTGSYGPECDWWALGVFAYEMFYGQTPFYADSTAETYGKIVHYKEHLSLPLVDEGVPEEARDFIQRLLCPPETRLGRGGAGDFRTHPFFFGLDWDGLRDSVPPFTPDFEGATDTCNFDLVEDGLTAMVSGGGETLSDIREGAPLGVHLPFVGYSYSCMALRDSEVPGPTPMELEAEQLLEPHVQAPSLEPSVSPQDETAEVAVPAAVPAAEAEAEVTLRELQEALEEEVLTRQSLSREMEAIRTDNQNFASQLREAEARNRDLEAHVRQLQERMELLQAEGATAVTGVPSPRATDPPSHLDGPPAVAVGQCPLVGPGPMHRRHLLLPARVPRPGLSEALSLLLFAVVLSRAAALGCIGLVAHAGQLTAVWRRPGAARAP
Conditions: at 1 µM.

The target of assay [7] is Death-associated protein kinase 2 (Homo sapiens) (UniProt Q9UIK4). Conditions: at 1 µM.
Death-associated protein kinase 2 (Homo sapiens), sequence (Q9UIK4 whole entry, looked up): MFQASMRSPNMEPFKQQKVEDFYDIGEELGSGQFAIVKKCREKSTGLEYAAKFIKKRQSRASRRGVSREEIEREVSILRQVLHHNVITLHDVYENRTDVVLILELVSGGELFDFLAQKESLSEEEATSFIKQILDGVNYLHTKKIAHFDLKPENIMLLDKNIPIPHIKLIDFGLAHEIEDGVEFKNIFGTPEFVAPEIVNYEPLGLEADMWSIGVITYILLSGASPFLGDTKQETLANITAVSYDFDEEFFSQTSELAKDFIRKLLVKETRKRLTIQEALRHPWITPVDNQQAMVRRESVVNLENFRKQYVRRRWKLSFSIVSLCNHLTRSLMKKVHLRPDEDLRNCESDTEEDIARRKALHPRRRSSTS
Assay [8] has the same target. Conditions: at 10 µM.
Assay [9] deals with T4, Discoidin domain-containing receptor 2 (Homo sapiens) (UniProt Q16832).
T4 sequence (whole entry): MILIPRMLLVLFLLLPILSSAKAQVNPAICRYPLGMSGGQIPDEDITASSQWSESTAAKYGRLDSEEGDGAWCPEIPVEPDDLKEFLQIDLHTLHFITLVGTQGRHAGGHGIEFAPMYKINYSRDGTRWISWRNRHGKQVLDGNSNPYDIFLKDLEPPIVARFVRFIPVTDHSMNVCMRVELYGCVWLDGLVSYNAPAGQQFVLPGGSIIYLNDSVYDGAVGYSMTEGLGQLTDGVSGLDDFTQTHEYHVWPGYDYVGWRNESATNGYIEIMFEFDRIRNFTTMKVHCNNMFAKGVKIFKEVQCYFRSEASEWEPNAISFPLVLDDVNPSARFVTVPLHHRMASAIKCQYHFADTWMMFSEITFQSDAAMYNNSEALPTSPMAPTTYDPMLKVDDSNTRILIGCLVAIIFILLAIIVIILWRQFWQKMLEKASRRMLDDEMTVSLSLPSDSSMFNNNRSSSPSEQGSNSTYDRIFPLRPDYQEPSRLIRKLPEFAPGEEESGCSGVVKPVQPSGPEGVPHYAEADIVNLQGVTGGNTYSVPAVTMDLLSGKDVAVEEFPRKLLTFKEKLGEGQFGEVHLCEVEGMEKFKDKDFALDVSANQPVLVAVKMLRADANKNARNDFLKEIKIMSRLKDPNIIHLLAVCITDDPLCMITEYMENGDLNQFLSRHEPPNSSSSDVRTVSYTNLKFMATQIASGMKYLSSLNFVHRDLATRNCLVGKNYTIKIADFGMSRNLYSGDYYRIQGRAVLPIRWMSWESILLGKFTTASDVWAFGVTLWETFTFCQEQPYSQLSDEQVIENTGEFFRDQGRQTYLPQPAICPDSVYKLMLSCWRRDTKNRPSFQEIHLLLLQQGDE
The settings on record: at 1 µM.

Assay [10] has as its target T4, Discoidin domain-containing receptor 2 (Homo sapiens). Conditions: at 10 µM.
In assay [11] the target is T5, Dual specificity tyrosine-phosphorylation-regulated kinase 2 (Homo sapiens) (UniProt Q92630).
T5 sequence (whole entry): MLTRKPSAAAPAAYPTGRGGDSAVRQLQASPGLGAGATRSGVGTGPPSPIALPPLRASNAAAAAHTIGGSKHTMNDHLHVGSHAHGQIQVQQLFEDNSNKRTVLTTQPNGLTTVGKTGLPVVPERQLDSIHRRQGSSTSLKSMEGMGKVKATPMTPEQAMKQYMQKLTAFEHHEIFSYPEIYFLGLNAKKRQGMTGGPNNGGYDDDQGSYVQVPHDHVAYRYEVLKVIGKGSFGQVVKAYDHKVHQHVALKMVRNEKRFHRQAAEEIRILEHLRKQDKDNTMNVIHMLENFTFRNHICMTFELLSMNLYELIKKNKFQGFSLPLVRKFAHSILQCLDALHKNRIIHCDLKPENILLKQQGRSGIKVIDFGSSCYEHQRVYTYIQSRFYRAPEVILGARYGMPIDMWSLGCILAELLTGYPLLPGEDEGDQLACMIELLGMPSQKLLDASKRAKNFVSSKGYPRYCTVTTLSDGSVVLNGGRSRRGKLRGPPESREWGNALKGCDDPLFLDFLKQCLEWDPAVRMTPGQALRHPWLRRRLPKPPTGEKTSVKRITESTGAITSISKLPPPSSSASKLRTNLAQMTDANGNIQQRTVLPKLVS
Conditions: at 1 µM.

The target of assay [12] is T5, Dual specificity tyrosine-phosphorylation-regulated kinase 2 (Homo sapiens). The settings on record: at 10 µM.
The target in assay [13] is Ephrin type-A receptor 2 (Homo sapiens) (UniProt P29317). Conditions: at 1 µM.
Ephrin type-A receptor 2 (Homo sapiens), sequence (P29317 whole entry): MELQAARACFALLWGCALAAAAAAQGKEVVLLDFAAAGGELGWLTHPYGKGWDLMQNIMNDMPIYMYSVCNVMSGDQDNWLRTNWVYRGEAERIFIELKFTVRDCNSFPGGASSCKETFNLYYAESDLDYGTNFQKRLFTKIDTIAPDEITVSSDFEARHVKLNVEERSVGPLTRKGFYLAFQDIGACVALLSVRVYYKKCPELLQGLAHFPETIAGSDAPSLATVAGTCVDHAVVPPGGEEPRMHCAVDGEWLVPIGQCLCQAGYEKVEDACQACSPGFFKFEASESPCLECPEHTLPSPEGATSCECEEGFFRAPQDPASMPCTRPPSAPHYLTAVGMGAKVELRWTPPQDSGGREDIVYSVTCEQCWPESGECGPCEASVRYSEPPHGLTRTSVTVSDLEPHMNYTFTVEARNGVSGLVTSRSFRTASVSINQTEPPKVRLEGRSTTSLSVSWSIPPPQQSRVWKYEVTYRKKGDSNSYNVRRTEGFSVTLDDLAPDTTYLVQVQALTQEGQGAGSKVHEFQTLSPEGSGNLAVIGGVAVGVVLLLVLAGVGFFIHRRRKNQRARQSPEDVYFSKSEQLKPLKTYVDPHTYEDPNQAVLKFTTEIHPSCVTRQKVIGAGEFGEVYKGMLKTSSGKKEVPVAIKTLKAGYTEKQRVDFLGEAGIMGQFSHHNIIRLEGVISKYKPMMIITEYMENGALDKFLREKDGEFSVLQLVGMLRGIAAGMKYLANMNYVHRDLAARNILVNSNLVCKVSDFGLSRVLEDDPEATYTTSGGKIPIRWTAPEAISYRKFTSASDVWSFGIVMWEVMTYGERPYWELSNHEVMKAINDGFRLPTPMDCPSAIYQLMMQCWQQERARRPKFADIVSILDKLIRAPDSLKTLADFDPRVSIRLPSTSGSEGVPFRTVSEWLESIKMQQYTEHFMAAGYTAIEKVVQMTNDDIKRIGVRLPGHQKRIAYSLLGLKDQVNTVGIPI
Assay [14] shares this target. Conditions: at 10 µM.
In assay [15] the target is T6, Ephrin type-A receptor 3 (Homo sapiens) (UniProt P29320).
T6 sequence (whole entry): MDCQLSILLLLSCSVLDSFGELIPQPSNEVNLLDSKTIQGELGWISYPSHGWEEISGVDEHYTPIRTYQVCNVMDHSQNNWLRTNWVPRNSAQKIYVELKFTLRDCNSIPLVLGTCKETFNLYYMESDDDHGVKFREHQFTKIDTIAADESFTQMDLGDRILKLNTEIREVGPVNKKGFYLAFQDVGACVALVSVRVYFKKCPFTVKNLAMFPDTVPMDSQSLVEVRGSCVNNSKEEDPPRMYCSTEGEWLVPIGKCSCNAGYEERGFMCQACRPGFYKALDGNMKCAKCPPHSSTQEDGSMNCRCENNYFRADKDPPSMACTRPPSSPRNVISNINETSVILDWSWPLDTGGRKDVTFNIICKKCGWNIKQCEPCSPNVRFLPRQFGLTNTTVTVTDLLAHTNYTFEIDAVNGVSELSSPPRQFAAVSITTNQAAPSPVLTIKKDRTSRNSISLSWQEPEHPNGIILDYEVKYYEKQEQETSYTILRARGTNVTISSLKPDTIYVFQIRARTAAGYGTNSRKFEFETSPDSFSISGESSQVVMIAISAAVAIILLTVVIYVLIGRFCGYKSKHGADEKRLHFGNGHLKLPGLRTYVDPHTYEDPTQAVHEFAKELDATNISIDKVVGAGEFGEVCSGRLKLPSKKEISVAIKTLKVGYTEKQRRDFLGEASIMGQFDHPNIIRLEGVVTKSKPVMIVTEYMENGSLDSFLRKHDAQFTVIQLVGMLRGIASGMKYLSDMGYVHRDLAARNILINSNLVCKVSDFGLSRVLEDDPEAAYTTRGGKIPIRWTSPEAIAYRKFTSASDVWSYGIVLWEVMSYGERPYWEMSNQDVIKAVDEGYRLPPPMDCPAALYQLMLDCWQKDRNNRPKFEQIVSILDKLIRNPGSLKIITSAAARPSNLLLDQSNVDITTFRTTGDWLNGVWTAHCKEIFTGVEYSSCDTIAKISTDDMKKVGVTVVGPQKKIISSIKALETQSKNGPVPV
The settings on record: at 1 µM.

The structures appear in SMILES notation.

Death-associated protein kinase 1 (Homo sapiens), sequence (P53355 whole entry, looked up): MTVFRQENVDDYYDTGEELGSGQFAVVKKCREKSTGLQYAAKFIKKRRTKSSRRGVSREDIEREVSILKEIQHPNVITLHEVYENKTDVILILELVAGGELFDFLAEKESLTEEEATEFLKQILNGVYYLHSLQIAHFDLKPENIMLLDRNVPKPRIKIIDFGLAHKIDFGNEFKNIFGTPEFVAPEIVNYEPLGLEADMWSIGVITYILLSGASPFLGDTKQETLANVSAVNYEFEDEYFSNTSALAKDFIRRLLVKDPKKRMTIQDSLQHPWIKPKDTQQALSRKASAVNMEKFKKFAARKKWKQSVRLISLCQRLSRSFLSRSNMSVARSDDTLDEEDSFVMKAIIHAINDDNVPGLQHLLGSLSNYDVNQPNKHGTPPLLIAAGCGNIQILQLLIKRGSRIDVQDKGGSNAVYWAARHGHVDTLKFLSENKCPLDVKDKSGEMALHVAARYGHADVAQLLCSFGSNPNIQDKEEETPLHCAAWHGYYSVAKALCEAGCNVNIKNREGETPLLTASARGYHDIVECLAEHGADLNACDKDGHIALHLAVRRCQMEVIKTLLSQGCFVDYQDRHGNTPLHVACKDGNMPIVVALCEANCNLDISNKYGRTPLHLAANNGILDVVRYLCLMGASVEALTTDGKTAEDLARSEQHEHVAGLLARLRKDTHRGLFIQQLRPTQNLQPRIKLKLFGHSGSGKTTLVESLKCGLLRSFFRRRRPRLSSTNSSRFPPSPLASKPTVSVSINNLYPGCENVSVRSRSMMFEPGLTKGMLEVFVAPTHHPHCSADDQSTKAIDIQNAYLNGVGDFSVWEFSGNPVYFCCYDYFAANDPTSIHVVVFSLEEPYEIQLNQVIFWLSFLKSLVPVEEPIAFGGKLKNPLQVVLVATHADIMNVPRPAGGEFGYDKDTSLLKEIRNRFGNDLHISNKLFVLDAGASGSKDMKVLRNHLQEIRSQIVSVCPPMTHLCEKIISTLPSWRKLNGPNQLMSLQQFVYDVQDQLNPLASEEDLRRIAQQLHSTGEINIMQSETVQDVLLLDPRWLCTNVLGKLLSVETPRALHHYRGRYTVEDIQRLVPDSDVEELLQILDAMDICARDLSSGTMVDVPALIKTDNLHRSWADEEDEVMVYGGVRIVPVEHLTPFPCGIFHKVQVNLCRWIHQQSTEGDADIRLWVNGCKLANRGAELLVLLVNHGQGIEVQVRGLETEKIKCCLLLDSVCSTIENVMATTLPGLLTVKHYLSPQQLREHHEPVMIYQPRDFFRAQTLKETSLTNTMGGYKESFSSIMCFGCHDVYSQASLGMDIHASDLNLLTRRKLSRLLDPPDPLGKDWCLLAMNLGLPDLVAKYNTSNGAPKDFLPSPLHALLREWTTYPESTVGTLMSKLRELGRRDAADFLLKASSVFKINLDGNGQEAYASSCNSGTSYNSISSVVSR

`CCOC(=O)c1c(C)[nH]c(/C=C2\C(=O)Nc3ccccc32)c1C`: the residual activity (commonly the signal under treatment as a percentage of the control signal) in assay [1] was found to be 99%; in [2] it was 86%; in assay [3] it was 75%; in assay [4] it was 83%; in assay [5], 118%.

As for `O=C1Nc2ccccc2/C1=C\c1c(Cl)[nH]c2ccccc12`, the residual activity in [1] came to 83%; in assay [6] it was 119%; in [2] it was 83%; in assay [3] it was 85%; in assay [4], 87%; in assay [5], 72%.

Consider `CCCCc1c(-c2ccc(O)cc2)[nH]c2nccnc12`, for which the residual activity in [7] was 89%; in assay [8], 96%; in assay [9] it was 71%; in assay [10], 36%; in assay [2], 77%; in assay [3] it was 44%. For the same compound, the residual activity was determined as 85% in [11]; 34% in [12]; 29% in [4]; 47% in [5]; 82% in assay [13]; 60% in assay [14]. Further, the residual activity in assay [15] was 72%.

The values are drawn from ChEMBL document CHEMBL2218924, “A broad activity screen in support of a chemogenomic map for kinase signalling research and drug discovery” (Biochem J, 2013).
